Only a selection was taken, and hits are over-represented in it overall.
Dicer processing: blocks human Dicer maturation of pre-miR-21. cat-ELCCA pre-miR-21 Dicer processing, chemiluminescence; active compounds read high. z-score at 25 µM. AID 1347074. Q9UPY3. hit rate 6% among 47,000; in the data active means z-score above about 3, passing the limit was not always enough;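 further: plate controls were vehicle for no effect and no enzyme for full effect; higher signal means more uncleaved substrate so more Dicer inhibition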
Active calls of the source: *.

SMILES | Dicer processing
O=C1CCCc2c1ccc1c3c(ccc21)C(=O)CCC3 | -0.13
Cc1ccc(Oc2ncccc2NS(=O)(=O)c2cn(C)c(C)n2)c2c1CCC2 | 0.75
O=C(Nc1ccc(C2CCCCC2)cc1)C(=S)NCc1ccccc1 | 1.55
CC(=O)Oc1ccc2nc(-c3ccccc3F)oc(=O)c2c1 | -0.23
Cc1noc(/C=C/c2ccc3c(c2)n(C)c(=O)n3C)c1[N+](=O)[O-] | -0.7
COC(=O)c1ccc(C(=O)OC)nc1 | 3.85*
c1ccc(Cn2c(NCc3cccs3)nc3ccccc32)cc1 | 3.01*
O=C(O)CNC(=O)c1cccnc1Oc1ccccc1 | 0.58
CCSCCOC(=O)C1=C(C)NC2=C(C(=O)CC(c3ccccc3)C2)C1c1ccc(N(C)C)cc1 (configuration not stated) | 1.6
CC1=C(C)CC(C(=O)Nc2cccc(-c3nn(C)cc3Br)c2)C(C(=O)O)C1 (configuration not stated) | 0.5
CC(C)c1nnc(NC(=O)Nc2ccccc2)s1 | 1.32
C=CCOc1ccc(C2c3c(oc4cc(C)c(C)cc4c3=O)C(=O)N2CCCN(C)C)cc1OCC (configuration not stated) | -0.58
COC(=O)CSC1=C(C#N)C(=O)NC(c2ccc(OC)c(OC)c2)S1 (configuration not stated) | 1.3
CCN1CCN(C2=NC3(CCCCC3)C(C#N)C(=O)N2)CC1 (configuration not stated) | -0.51
COc1ccc(C2=Nn3c(COc4cc(C)ccc4Cl)nnc3SC2)cc1 | -1.7
CN1C(=O)c2ccc([N+](=O)[O-])cc2C1=O | -0.53
O=C(Nc1ccc(Br)cc1)c1ccc([N+](=O)[O-])s1 | 2.28
O=C(Nc1cccc(NC(=O)c2c(F)cccc2F)n1)c1c(F)cccc1F | -0.22
COC(=O)c1ccc2c(c1)N(C)S(=O)(=O)/C(=C\Nc1ccc(OC)cc1)C2=O | 0.35
CNC(C)CN1c2ccccc2Sc2ccccc21 (configuration not stated) | 2.56
CN(C)/C=C/C(=O)c1ccc(Cl)cc1 | -0.38
CCOc1ccc(C2c3c(oc4ccc(F)cc4c3=O)C(=O)N2Cc2ccc3c(c2)OCO3)cc1 (configuration not stated) | 0.97
Cc1cc2nc(-c3cc(N)ccc3Cl)oc2cc1C | -1.79
Fc1cccc(Cl)c1CSc1nc2cc(Cl)c(Cl)cc2[nH]1 | -1
N/C(=N/S(=O)(=O)c1ccc(Cl)c(Cl)c1)c1ccc(Cl)cc1 | 4.55*
SMILES | Dicer processing
N=C1C(c2nc3ccccc3s2)=C(O)CN1Cc1ccccc1 | 0.75
O=C(NCc1ccco1)C1CC(c2ccc(Cl)cc2)=NO1 (configuration not stated) | 1.56
O=c1sc2ccccc2c(NCc2ccccc2)c1[N+](=O)[O-] | 4.44*
c1ccc(-c2csc3ncnc(NC4CCCCC4)c23)cc1 | -0.92
CCOC(=O)c1csc(-n2cccc2)n1 | 2.7
O=C1CC(C(=O)Nc2cccc(Cl)c2)n2c(nc3ccccc32)N1 (configuration not stated) | 1.3
Cc1nccn1CC(=O)N1c2ccccc2Sc2ccccc21 | 5.53*
Nc1ccc(Cl)c(-c2nc3ccccc3[nH]2)c1 | 0.01
COC(=O)c1ccc(S(=O)(=O)NC2Cc3ccccc3C2)n1C | 1.08
COc1ccccc1N1CCN(Cc2cc(Cl)c(O)c3ncccc23)CC1 | -0.05
COc1ccc(C2Oc3c(OC)cccc3C3CC(c4ccccc4O)=NN32)cc1OC (configuration not stated) | -0.41
COC(=O)C(CCSC)NS(=O)(=O)c1cc(C(F)(F)F)cc(C(F)(F)F)c1 (configuration not stated) | 4.85*
Cc1nn(-c2ccccc2)cc1/C=N/NC(=O)Cn1nc2n(c1=O)-c1ccccc1SC2 | 1.38
O=C(c1ccc(C(F)(F)F)cc1)N(c1ccccc1)n1c(-c2cccc([N+](=O)[O-])c2)csc1=S | -1.02
COc1ccccc1Nc1nc(N)nc(CN2CCCCC2)n1 | 5.28*
CCOC(=O)C1=C(C)NC2=C(C(=O)c3ccccc32)C1c1ccccc1OC (configuration not stated) | 1.44
CCCN1C(=O)C(O)(CC(=O)c2cc(OC)ccc2OC)c2cc(Br)ccc21 (configuration not stated) | -0.9
c1coc(CNc2nc3ccccc3n2CCN2CCOCC2)c1 | 5.08*
COC(=O)c1ccc(C2c3c(oc4ccccc4c3=O)C(=O)N2c2nnc(C(C)C)s2)cc1 (configuration not stated) | 0.12
CCNc1nc(C(=O)O)nc(N2CCOCC2)n1 | 2.76
CC(C)c1nc2sc3c(NCCCO)ncnc3c2c2c1CCCC2 | -0.28
Cc1ccc2ncnc(Nc3ccc(Cl)cc3)c2c1 | -0.33
Cc1cc(C)c(S(=O)(=O)N2CCN(Cc3ccc4c(c3)OCO4)CC2)c(C)c1 | -1.27
CNC(=O)N(CCS(=O)(=O)c1ccc(Cl)cc1)Cc1cccs1 | -2.51
Cn1c(=O)n(CC(=O)O)c2ccccc21 | 3.57*
SMILES | Dicer processing
C/S(=N/C(=O)Nc1ccc(OC(F)(F)F)cc1)c1ccc(OC(=O)c2ccc(Cl)cc2)cc1 (configuration not stated) | -0.24
COc1cc2c(cc1OC)CN(S(=O)(=O)c1ccc3c(c1)CCC(C)(C)O3)CC2 | -0.69
Fc1ccc(-c2cn3cccnc3n2)cc1 | 2.65
CCOC(=O)CSC(=S)Nc1ccc(C)cc1C | 0.37
CCCN1C(=O)C2(/C(=C(/O)c3ccc(OCC)cc3)C(=O)C(=O)N2CC2CCCO2)c2ccccc21 (configuration not stated) | 0.71
CCn1nc(C)cc1-c1n[nH]c(=S)n1CCCOC | 0.1
